In PubChem BioAssay (Tox21):
Inconclusive results are not listed. Activity calls are given as the source filed them. Unless noted, the call rests on the fitted dose curve; in most records, active means well fitted curve in the direction sought with a large enough effect in the repeat runs; inconclusive means weak or mixed curves; inactive means no such curve, though single readings can be large; an effect the other way counts as inactive or inconclusive.

Tests used:
[1] = A CellTox Green Cytotoxicity Assay to monitor cytotoxicity in HEK293 cells - 32 hour (AID 1224881); further: nearly all actives have a fitted effect of over 40% in size
How it was run: (§1)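 Seeding of HEK293 cells together with cytotoxicity dye preceded a 5 h incubation at 37 C/5% CO2. Test compounds in DMSO were then added and fluorescence monitored across 40 h.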

[2] = A CellTox Green Cytotoxicity Assay to monitor cytotoxicity in HepG2 cells - 0 hour (AID 1224882); further: nearly all actives have a fitted effect of over 35% in size
How it was run: (§2)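 Nonlytic assay: viable cells exclude the dye, so fluorescence scales with cell death. HepG2 at 600 cells/well, compounds added after 5 h, signal read across 40 h.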

[3] = A CellTox Green Cytotoxicity Assay to monitor cytotoxicity in HepG2 cells - 32 hour (AID 1224883); further: nearly all actives have a fitted effect of over 50% in size
How it was run: as §2

[4] = A CellTox Green Cytotoxicity Assay to monitor cytotoxicity in HEK293 cells - 8 hour (AID 1224884); further: nearly all actives have a fitted effect of over 35% in size
How it was run: as §1

[5] = A CellTox Green Cytotoxicity Assay to monitor cytotoxicity in HepG2 cells - 8 hour (AID 1224890); further: nearly all actives have a fitted effect of over 45% in size
How it was run: as §2

[6] = qHTS assay to identify small molecule antagonists of the estrogen receptor alpha (ER-alpha) signaling pathway using the BG1 cell line in the presence of 0.1 nM 17-beta-estradiol - cell viability counter screen (AID 1259241); further: nearly all actives have a fitted effect of over 40% in size
How it was run: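 Cells were plated and left 24 hr, compounds in DMSO were pinned in, 17beta-estradiol was added to 0.1 nM final, and after 22 hr CellTiter-Fluor reagent was added for 30 min before fluorescence was read.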

[7] = qHTS assay to identify small molecule antagonists of the androgen receptor (AR) signaling pathway using the MDA cell line in the presence of 0.5 nM R1881 - cell viability counter screen (AID 1259242); further: nearly all actives have a fitted effect of over 45% in size
How it was run: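 R1881 at 0.5 nM final stimulated MDA-kb2 cells during 16 hr compound treatment at 37C. Cytotoxicity read: CellTiter-Fluor fluorescence after 30 min.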

[8] = molecular target: Androgen receptor (Homo sapiens) (UniProt P10275); assay: qHTS assay to identify small molecule antagonists of the androgen receptor (AR) signaling pathway using the MDA cell line in the presence of 0.5 nM R1881 (AID 1259243); further: nearly all actives have a fitted effect of over 50% in size
How it was run: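 We exposed MDA-kb2 cells to compounds under 0.5 nM R1881 stimulation for 16 hr at 37C and quantified MMTV-driven luciferase by luminescence.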

[9] = qHTS assay to identify small molecule phospholipidosis (PLD) inducers (AID 1259344; active means well fitted curve in the direction sought with a large enough effect; an effect the other way counts as inactive or inconclusive)
How it was run: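 HepG2 cells, 900/well, treated with compound plus LipidTOX Red for 24 h at 37 C; amiodarone positive and DMSO negative controls. Fixed with paraformaldehyde/Hoechst, then high-content imaging scored LipidTOX pit count and integrated intensity per well and per cell.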

[10] = qHTS assay to identify small molecule HDAC inhibitors (AID 1259364);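 further: wild-type HCT-116 cells with endogenous class I/II HDAC activity; top concentration of the series differs between compounds; nearly all actives have a fitted effect of over 45% in size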
How it was run: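 Relative class I and II HDAC activity is taken from the luminogenic signal in HCT-116 cells, with compound exposure 2 hr and reagent development 30 min at room temperature.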

[11] = qHTS assay to identify small molecule HDAC inhibitors - cell viability counter screen (AID 1259365); further: series mostly up to about 92 µM; nearly all actives have a fitted effect of over 50% in size
How it was run: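 Counter screen in wild-type HCT-116 cells: compounds dissolved in DMSO are pin-transferred onto overnight-plated cells and left 2hr at 37C. ATP-based CellTiter-Glo luminescence then measures viable cells.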

[12] = qHTS assay to identify small molecule antagonists of the sonic hedgehog signaling (Shh) pathway - cell viability counter screen (AID 1259367); further: nearly all actives have a fitted effect of over 55% in size
How it was run: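 NIH/3T3-derived Gli1-Luc reporter cells, 2,000/well, plated 4 hr before compound addition, then stimulated with conditioned medium for 24 hr at 37C. Viability measured in the same wells by CellTiter-Fluor fluorescence, reagent added at 23 hr for 1 hr.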

[13] = qHTS assay to identify small molecule agonists of the sonic hedgehog signaling (Shh) pathway (AID 1259368; calls by dose curve;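 further: NIH/3T3-derived 3T3Gli1-Luc cells carrying a stable Gli1-driven firefly luciferase reporter; series mostly up to about 92 µM; nearly all actives have a fitted effect of over 15% in size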)
How it was run: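 Mouse fibroblast (NIH/3T3) reporter cells with stably integrated Gli1-Luc were treated 24 hr with compound; firefly luciferase luminescence served as the read-out.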

[14] = qHTS RealTime-Glo MT Cell Viability Assay in HEK293 cells - 24 hour (AID 1224886); further: top concentration of the series differs between compounds; nearly all actives have a fitted effect of over 50% in size
How it was run: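 Nonlytic real-time viability readout: viable cells convert prosubstrate to NanoLuc substrate, giving luminescence proportional to live cell number. HEK293, 600 cells/well, compound added after 5 h, continuous culture at 37 C.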

[15] = qHTS RealTime-Glo MT Cell Viability Assay in HEK293 cells - 8 hour (AID 1224887)
How it was run: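 Tox21 screen in HEK293 using RealTime-Glo MT chemistry, with cells and reagent co-dispensed. Luminescence proportional to viable cell number was captured at intervals during 40 h compound exposure at 37 C.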

[16] = qHTS RealTime-Glo MT Cell Viability Assay in HepG2 cells - 0 hour (AID 1224889); further: nearly all actives have a fitted effect of over 50% in size
How it was run: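 Luminescence read-out: viable HepG2 cells reduce a prosubstrate to a NanoLuc substrate, giving a signal proportional to live cell number. Reads taken at 0, 8, 16, 24, 32 and 40 h of compound exposure at 37 C.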

[17] = A CellTox Green Cytotoxicity Assay to monitor cytotoxicity in HEK293 cells - 16 hour (AID 1224888); further: nearly all actives have a fitted effect of over 35% in size
How it was run: as §1

[18] = molecular target: Estrogen receptor (Homo sapiens) (UniProt P03372); assay: qHTS assay to identify small molecule antagonists of the estrogen receptor alpha (ER-alpha) signaling pathway using the BG1 cell line in the presence of 0.1 nM 17-beta-estradiol (AID 1259244); further: nearly all actives have a fitted effect of over 50% in size
How it was run: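 VM7Luc4E2; 4xERE-luciferase; 0.1 nM E2 final; 22 h co-incubation, 37C; ONE-Glo luminescence after 30 min at room temperature.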

[19] = qHTS assay to identify small molecule agonists of the sonic hedgehog signaling (Shh) pathway - cell viability counter screen (AID 1259366); further: nearly all actives have a fitted effect of over 50% in size
How it was run: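 Cells are plated at 2,000 per well and left 4hr at 37C, 5% CO2 before compound addition. After 23hr of treatment, CellTiter-Fluor reagent is added for 1hr at 37C and fluorescence is measured.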

Measured: Potency

Estrogen receptor (Homo sapiens), sequence (P03372 whole entry, looked up): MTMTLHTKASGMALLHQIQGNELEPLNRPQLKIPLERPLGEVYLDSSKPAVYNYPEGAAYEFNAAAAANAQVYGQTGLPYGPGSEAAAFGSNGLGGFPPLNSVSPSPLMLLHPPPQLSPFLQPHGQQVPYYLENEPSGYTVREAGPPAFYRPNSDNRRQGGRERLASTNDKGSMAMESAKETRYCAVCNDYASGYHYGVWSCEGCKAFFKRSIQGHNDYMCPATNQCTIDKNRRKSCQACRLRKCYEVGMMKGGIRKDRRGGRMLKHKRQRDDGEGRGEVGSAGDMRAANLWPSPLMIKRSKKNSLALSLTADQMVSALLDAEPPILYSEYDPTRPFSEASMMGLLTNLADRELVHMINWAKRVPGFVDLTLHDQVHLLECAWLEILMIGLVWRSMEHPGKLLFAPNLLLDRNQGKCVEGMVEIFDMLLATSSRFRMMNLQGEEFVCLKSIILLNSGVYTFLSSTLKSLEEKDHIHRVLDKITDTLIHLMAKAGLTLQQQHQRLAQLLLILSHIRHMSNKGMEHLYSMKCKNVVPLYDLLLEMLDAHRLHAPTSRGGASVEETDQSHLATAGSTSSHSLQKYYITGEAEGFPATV
Androgen receptor (Homo sapiens), sequence (P10275 whole entry, looked up): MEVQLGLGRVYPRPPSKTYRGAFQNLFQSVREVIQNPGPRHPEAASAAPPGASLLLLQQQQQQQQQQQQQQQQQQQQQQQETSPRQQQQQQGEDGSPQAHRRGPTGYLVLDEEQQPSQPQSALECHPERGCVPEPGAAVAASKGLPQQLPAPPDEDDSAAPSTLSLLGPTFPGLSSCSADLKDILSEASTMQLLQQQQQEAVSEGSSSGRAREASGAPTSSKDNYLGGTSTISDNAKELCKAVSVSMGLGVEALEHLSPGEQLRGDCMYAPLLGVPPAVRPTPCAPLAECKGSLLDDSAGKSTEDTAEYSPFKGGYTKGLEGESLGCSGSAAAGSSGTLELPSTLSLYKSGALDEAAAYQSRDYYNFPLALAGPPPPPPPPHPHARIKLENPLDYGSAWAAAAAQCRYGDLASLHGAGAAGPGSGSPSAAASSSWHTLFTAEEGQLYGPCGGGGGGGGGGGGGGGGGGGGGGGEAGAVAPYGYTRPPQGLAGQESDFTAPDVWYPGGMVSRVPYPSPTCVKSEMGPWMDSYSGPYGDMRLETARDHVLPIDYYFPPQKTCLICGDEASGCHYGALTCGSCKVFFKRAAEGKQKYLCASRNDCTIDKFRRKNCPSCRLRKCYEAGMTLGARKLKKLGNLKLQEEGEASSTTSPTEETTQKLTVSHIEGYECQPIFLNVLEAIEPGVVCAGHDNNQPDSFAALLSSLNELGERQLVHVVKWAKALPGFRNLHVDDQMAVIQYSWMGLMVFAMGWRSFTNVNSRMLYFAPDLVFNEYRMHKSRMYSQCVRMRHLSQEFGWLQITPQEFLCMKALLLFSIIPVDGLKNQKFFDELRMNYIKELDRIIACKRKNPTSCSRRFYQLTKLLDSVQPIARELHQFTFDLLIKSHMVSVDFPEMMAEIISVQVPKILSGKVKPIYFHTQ

C[C@]12CCC(=O)C=C1CC[C@@H]1[C@@H]2[C@@H](O)C[C@@]2(C)[C@H]1CC[C@]2(O)C(=O)CO
not listed: [14] | [15] | [16] | [17] | [18] | [19]
inactive: all other assays above

CC1(C)OC[C@@H]2O[C@@]3(C(=O)O)OC(C)(C)O[C@H]3[C@@H]2O1
not listed: [8] | [17] | [18] | [19]
inactive: all other assays above

CCO[Si](CCC#N)(OCC)OCC
not listed: [8] | [9] | [14]
inactive: all other assays above

CC(C)(C#N)c1cc(Cn2cncn2)cc(C(C)(C)C#N)c1
not listed: [8] | [10] | [17] | [18] | [19]
inactive: all other assays above

CC(C)c1cccc(C(C)C)c1
not listed: [8] | [9] | [17]
inactive: all other assays above

COc1ccc(N)c(C)c1
not listed: [8] | [9] | [10]
inactive: all other assays above

CNC(=O)Oc1ccc2c(c1)[C@]1(C)CCN(C)[C@@H]1N2C
not listed: [8] | [10]
inactive: all other assays above

CC(C)(C)c1cc(Cc2cc(C(C)(C)C)c(O)c(C(C)(C)C)c2)cc(C(C)(C)C)c1O
not listed: [8] | [9] | [10]
inactive: all other assays above

CC(=O)CCC=C(C)C
not listed: [8] | [9] | [17]
inactive: all other assays above
